Screens as filed in PubChem BioAssay.
Sampled rows, rich in hits. Any-hit rate of the full collection: about 1.5%.
SKBR3 24h inh – SK-BR-3 proliferation inhibitors; 41,000 compounds, 0.47% hits; AID 847; SK-BR-3 viability, CellTiter-Glo ATP luminescence, 24 h; active compounds read low; viability, % at 10 µM;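 active = viability at or below the median of all test compounds minus 3 SD, in both replicates if run twice, cut at about 45% in these data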;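 note: 100% = median untreated cell wells and 0% = median positive control drug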
DUSP1 inh – blocks human MKP-1 phosphatase activity; P28562; recombinant MKP-1, OMFP hydrolysis fluorescence; inhibition, %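 (compounds tested at a single concentration somewhere between 10 and 100 µM)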; 65,000 compounds, 0.15% hits; AID 374;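 active = inhibition above about 50%, limit read from the data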;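 note: 0% = DMSO max control wells and 100% = wells with enzyme stopped by NaOH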
Target sequence (P28562 whole entry, looked up): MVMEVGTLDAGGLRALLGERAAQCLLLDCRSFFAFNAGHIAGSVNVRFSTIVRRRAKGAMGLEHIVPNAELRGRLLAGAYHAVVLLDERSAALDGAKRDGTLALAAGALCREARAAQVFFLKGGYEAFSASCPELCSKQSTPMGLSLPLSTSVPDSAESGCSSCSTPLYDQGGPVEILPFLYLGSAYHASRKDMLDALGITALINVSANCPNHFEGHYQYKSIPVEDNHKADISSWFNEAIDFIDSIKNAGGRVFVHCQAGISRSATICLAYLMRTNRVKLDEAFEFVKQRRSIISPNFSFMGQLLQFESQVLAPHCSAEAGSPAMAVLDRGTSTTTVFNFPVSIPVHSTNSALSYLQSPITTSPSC
HER2 expr 66K – inhibitors of human Her2 kinase expression | P04626 | SKBR-3 HER2 protein level, AlphaScreen, 18-24 h; active compounds read low | HER2 level % of control, % at 10 µM | 65,000 compounds, 0.69% hits;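 active = HER2 level under 5% of the carrier-only control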;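 note: 100% = DMSO carrier and 0% = 500 nM PU-H71 HSP90 inhibitor; lower value means stronger loss of Her2 protein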
Cdc25B block – human M-phase inducer phosphatase 2 inhibition; P30305; AID 368; 65,000 compounds, 0.1% hits; recombinant Cdc25B, OMFP fluorescence Ex485/Em525; inhibition, %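 (compounds tested at 10 µM final in the well)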; in the data active = inhibition above about 50%
Hsp90 block – displaces geldanamycin probe from tumor Hsp90; P07900; NCI-N417 lysate Hsp90, Cy3B-geldanamycin FP displacement; inhibition, % at 30 µM; 64,000 compounds, 0.35% hits; AID 429;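 active = inhibition above 50%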;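 note: 0% = tracer plus lysate wells and 100% = tracer alone without lysate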
The depositor's hits bear a star; i = inactive; u = inconclusive; x = not tested or not shown.

SMILES | SKBR3 24h inh | DUSP1 inh | HER2 expr 66K | Cdc25B block | Hsp90 block
O=Nc1ccc2oc(=O)ccc2c1 | x | x | x | x | 2
COc1ccc2c(c1OC)C(=O)N(C(C)C(=O)O)C2=O (stereo unspecified) | 80 | 10 | 94 | -8 | 0
CC1CCN(C(=O)CSc2ccc3nnc(-c4ccc(F)cc4)n3n2)CC1 | x | 33 | 101 | -12 | -2
COc1ccc(CCNC[C@@H](O)c2ccc(O)cc2)cc1OC | x | x | x | x | 0
COc1ccccc1C(CCN(Cc1cccs1)C(C)=O)c1ccco1 (stereo unspecified) | 88 | 30 | 83 | 4 | -11
Cc1ccc(S(=O)(=O)N(C)CCCC(=O)N2CCOCC2)cc1 | 93 | 8 | 91 | -9 | 0
O=C(Cc1ccc(Cl)cc1)Nc1ccc2oc(-c3ccncc3)nc2c1 | 34* | 7 | 21 | -4 | -5
N#CC(=C(\N)Sc1ccccc1N)/C(C#N)=C(/N)Sc1ccccc1N | x | x | x | x | i
CCCCn1c(NC(=O)c2ccc(F)cc2)c(C#N)c2nc3ccccc3nc21 | x | u | 66 | 79* | 41
CCOc1ccccc1NC(=O)C1=C(C)NC(=O)NC1c1cccc(OC)c1OC (stereo unspecified) | 23* | 11 | 93 | -9 | -5
COc1cc2c(cc1OC)[C@@H](c1ccccc1)CN(C)CC2 | x | x | x | x | 0
Nc1ccc(Sc2nnnn2-c2ccccc2)c(Cl)c1 | 98 | -1 | 105 | -10 | -5
Cc1nc(SCC(=O)N2CCN(c3ccccc3)CC2)c2c(=O)n(C)c(=O)n(C)c2n1 | x | 14 | 95 | -7 | -2
O=C(CN1C(=O)c2ccccc2S1(=O)=O)NCCSc1ccccc1 | 44* | -20 | 83 | -6 | -2
CCNC(=O)[C@@H]1CCCN1C(=O)[C@H](CCCN=C(N)N)NC(=O)[C@H](CC(C)C)NC(=O)[C@@H](CC(C)C)NC(=O)[C@H](Cc1ccc(O)cc1)NC(=O)[C@H](CO)NC(=O)[C@H](Cc1c[nH]c2ccccc12)NC(=O)[C@H](Cc1cnc[nH]1)NC(=O)[C@@H]1CCC(=O)N1 | 81 | -4 | 117 | -9 | x
CCCCCCCCCCCCC/C=C/C(O)C(N)CO (stereo unspecified) | x | x | x | x | 3
COc1ccc(NCc2cc3cc(OC)ccc3[nH]c2=O)cc1 | 94 | -10 | 82 | 30 | 88*
Cn1cc(S(=O)(=O)Cc2ccc(F)cc2)c2ccccc21 | x | 0 | 94 | -7 | -3
CCN(CC)CC(=O)Nc1cc(C)c2c(=O)oc3ccccc3c2n1 | x | 2 | 79 | -4 | -2
Cc1cc(NC(=O)CS(=O)(=O)c2cn(Cc3ccccc3Cl)c3ccccc23)no1 | 34* | 6 | 94 | x | -6
CCCCCn1c(=NC(C)=O)c(C#N)cc2c(=O)n3cccc(C)c3nc21 | 75 | -6 | 94 | 8 | -15
CC1(C)CC(=O)C2=C(C1)OC(=O)C2(NC(=O)c1cccs1)C(F)(F)F (stereo unspecified) | 79 | -2 | -12* | -6 | -1
O=C(O)CC1CCCc2ccccc2C1O (stereo unspecified) | x | x | x | x | -5
O=c1onc2n1-c1cc(Br)ccc1OC2 | x | x | x | x | -1
CC(=O)CCc1c(C)[nH]c2ccccc2c1=O | x | 7 | 54 | -5 | 82*
SMILES | SKBR3 24h inh | DUSP1 inh | HER2 expr 66K | Cdc25B block | Hsp90 block
O=C(Nc1ccccc1)N1CCN(c2nc3ccccc3s2)CC1 | 64 | 2 | 73 | 1 | 2
Nc1cc(N)c(OCC(F)(F)F)cc1OCC(F)(F)F | 85 | -6 | 56 | 11 | 89*
CC(C)C[C@H](N)c1nnc(S(=O)(=O)Cc2ccc(F)cc2)o1 | 33* | -10 | 51 | -2 | -2
COc1ccc(C2CC(=O)C(C=NCCN3CCN(C(C)=O)CC3)=C(O)C2)cc1OC (stereo unspecified) | x | 2 | 125 | -2 | -2
O=C(Nc1nc2n(n1)C(c1ccccc1)C=C(c1ccccc1)N2)c1ccco1 (stereo unspecified) | x | 33 | -23* | 2 | -12
COc1ccc(-n2c(SCC(=O)N3CCCC3)nc3c([nH]c4ccccc43)c2=O)cc1 | x | 54* | 73 | -42 | -3
CCn1cc(S(=O)(=O)CC(=O)Nc2cc(C)ccc2C)c2ccccc21 | x | 2 | 85 | -8 | 0
COCCn1cnc2c(c1=O)c1nc3ccccc3nc1n2/N=C/c1cccc(OC)c1OC | 72 | -13 | -0.7* | -13 | -2
CC(C)c1ccc(-c2nnn(CCC(=O)O)n2)cc1 | 91 | 2 | 93 | -4 | 2
CCn1nnc(-c2ccccc2NC(=O)c2cccc(-n3cnnn3)c2)n1 | 42* | 14 | 89 | -3 | -5
NC1(C(=O)O)CCc2cc(C(=O)O)ccc21 (stereo unspecified) | x | x | x | x | -7
Cc1sc2nc3c(C(=O)N4CCN(c5ncccn5)CC4)cccn3c(=O)c2c1C | x | 8 | 123 | -3 | -1
Cc1cccc(Nc2ncc3c(n2)CC(c2ccco2)CC3=O)c1 (stereo unspecified) | 81 | -3 | 97 | 3 | -2
Cc1nnc(Sc2nc(Sc3nnc(C)s3)nc(N3CCN(C)CC3)n2)s1 | 100 | -11 | -33* | 3 | -5
Cc1cc(NC(=O)CCCSc2nc(-c3ccco3)cc(C(F)(F)F)n2)no1 | 103 | 3 | 99 | 1 | -4
Oc1cc(O)c2c(c1)O[C@H](c1ccc(O)c(O)c1)[C@@H](O)C2 | x | x | x | x | 70*
CCOc1cc(S(=O)(=O)NCCc2cccc(C)c2)c(OCC)cc1-n1cnnn1 | 83 | 9 | 3.6* | -8 | -1
COc1ccc(C2CC(=O)C(C=NCCO)=C(O)C2)cc1OC (stereo unspecified) | 85 | 17 | -28* | -17 | x
Clc1ccc(-n2nnnc2Sc2ncnc3sccc23)cc1 | x | -5 | -11* | 0 | -3
Cc1ccc(C)c(-n2nnnc2SCC(=O)c2ccc3c(c2)NC(=O)CO3)c1 | x | 52* | 95 | -6 | -6
C=C(C)COc1ccc(-c2[nH]ncc2Oc2ccccc2OCC)c(O)c1 | 89 | 20 | -17* | -1 | 3
CCCCCCCC/C=C\CCCCCCCC(=O)NCCO | x | x | x | x | -1
COc1ccc2sc(NC(=O)CC(C)C)nc2c1 | 99 | 8 | -19* | -7 | 1
COc1cc(/C=C(\C#N)C(=O)c2ccc(O)c(O)c2)cc(I)c1O | x | x | x | x | 73*
COc1ccc(NCc2cc3ccccc3[nH]c2=O)cc1 | 111 | -7 | 57 | -4 | 12
Cc1ccc(S(=O)(=O)C(CCC(=O)N2CCOCC2)S(=O)(=O)c2ccc(C)cc2)cc1 | 100 | -8 | 110 | -1 | 88*
CC(C)N(C(=O)CSc1nnc(NC(=O)C2CCC2)s1)C(C)C | 42* | -11 | 115 | -8 | 1
N#CC1=C(N)N(c2ccccc2)C(c2ccccc2)C1(C#N)C#N (stereo unspecified) | 75 | 0 | 105 | 1 | -5
Cc1cc(C)nc(-n2nc(C)c(Sc3ccc(F)cc3)c2N)n1 | 76 | 7 | 65 | 4 | -4
O=S(=O)(Nc1cccc2ncccc12)c1cccs1 | x | -6 | -7.3* | 1 | 12
